This passage reports Potency results from PubChem BioAssay AID2289 (National Center for Advancing Translational Sciences (NCATS), 2010).

The structures appear in SMILES notation. Out of some 340,000 compounds screened, about 3,300 (0.97%) were called active. Roughly 9% stayed inconclusive and do not appear here. Calls come from the whole dose curve; as a rule, active = well fitted inhibition curve with a large enough effect; inconclusive = small, poorly fitted or top-dose-only effect, or effect the other way; inactive = flat fitted curve, though single readings scatter. This is one part of the list.
Potency is the fitted concentration of half-maximal effect.

The nature of the assay: qHTS Assay for Modulators of miRNAs and/or Inhibitors of miR-21. Note: nearly all actives have a fitted effect of over 55% in size. As to conditions: HeLa miR-21-FLuc reporter, luciferase luminescence, 48 h; actives lower the signal. In short, it runs like this: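 HeLa cells endogenously expressing miR-21, stably carrying CMV-driven firefly luciferase with a downstream miR-21 binding site, 2000 cells/well. Titrations up to approximately 40 uM, 48 hours; luciferase luminescence read.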
A general note: In qHTS, concentration-response curves come from the screen itself.
As for `Cc1cc2cc3c(N)[nH]nc3nc2cc1C`, the Potency was 14.7 µM (active).

As to `Nc1cc(N)nc(SCCOc2ccccc2)n1`, the Potency was 11.7 µM (active).

Consider `CC1CCN(C(=O)c2cc(-c3ccco3)on2)CC1`, for which the Potency is 3.69 µM (active).

Turning to `COc1ccc(-c2nc3ccc(NS(C)(=O)=O)cc3o2)cc1`, the Potency is 1.17 µM (active).

For `O=C(Cc1c(Cl)cccc1Cl)OCc1ccccn1`, the Potency was 18.5 µM (active).

For `COc1ccc(CNc2nc(-c3ccccc3)nn2C(=O)c2ccc([N+](=O)[O-])cc2)cc1`, the Potency is 14.7 µM (active).

Regarding `CN(Cc1nc(-c2cccc(Cl)c2)no1)C1CCOCC1`, the Potency is 7.36 µM (active).

In the case of `CC1CCCCN1C(=O)c1cc2c(=O)n3ccccc3nc2s1` (stereo not given), the Potency is 16.5 µM (active).

In the case of `c1ccc2sc(-c3ccncc3)nc2c1`, the Potency is 6.56 µM (active).

Take `Cc1ccccc1NC(=O)c1ccc2c(c1)N(C)CCS2`: the Potency was 3.69 µM (active).

As for `CN(c1cc(=O)n2ccccc2n1)C1CCCCC1`, the Potency is 13.1 µM (active).

Consider `COC(=O)/C(=C/c1cccc([N+](=O)[O-])c1)NC(=O)c1ccc(OC)cc1`, for which the Potency is 5.21 µM (active).

Consider `O=C(Nc1ccc(CN2CCCCC2)cc1)Nc1ccccc1Cl`, for which the Potency was 16.5 µM (active).

For the compound `CCN(CC)c1ccc(/C=C(\C#N)C(N)=O)cc1`, the Potency is 14.7 µM (active).

Regarding `N#Cc1c(/N=C/c2cccs2)sc2c1CCCCC2`, the Potency is 0.464 µM (active).

As to `O=[N+]([O-])c1ccccc1/C=C/c1ccc2ccccc2n1`, the Potency was 1.31 µM (active).

Take `COc1ccc(NC(=O)c2ccc(-c3ccccc3Cl)o2)cc1`: the Potency is 7.36 µM (active).

Regarding `CCCCn1cnc2sc(-c3ccccc3)cc2c1=O`, the Potency was 1.31 µM (active).

Take `Cc1cccc(OCCn2c(=O)sc3ccccc32)c1`: the Potency was 5.21 µM (active).

For `Cc1[nH]c2ccc(C(=O)N3CCCCC3)cc2c1C`, the Potency is 2.07 µM (active).

Regarding `O=C(NC(=S)Nc1ccc(Br)cn1)c1cccs1`, the Potency is 0.521 µM (active).

In the case of `O=C(Nc1ccc(Br)cc1)c1ccc2ncsc2c1`, the Potency was 1.47 µM (active).

`CCc1cc(C(=O)NNC(=S)Nc2ccccc2C)cs1`: the Potency is 2.07 µM (active).

With `C=C(C)Cn1cnc2c(oc3nc4c(cc32)CCCC4)c1=O`, the Potency is 1.17 µM (active).

As to `Cc1cccc(-n2nnc(-c3nc(-c4cccs4)no3)c2N)c1C`, the Potency is 0.0927 µM (active).

`CC(=O)c1cccc(OCc2cc(C(=O)N(C)CCC3CCOCC3)no2)c1`: the Potency is 16.5 µM (active).

On to `CCCCC12CN3CCN(CC(C3)/C1=N\NC(=O)c1ccccc1N)C2`, for which the Potency is 9.27 µM (active).

With `Cc1nnc(SCc2cccc3ccccc23)s1`, the Potency is 14.7 µM (active).

In the case of `O=C(N/N=C/C(Cl)=C\c1ccccc1)c1ccco1`, the Potency was 3.69 µM (active).

As to `O=C(Nc1ccc(N=Nc2ccccc2)cc1)c1ccccc1Cl`, the Potency was 1.04 µM (active).

Turning to `C/C(=N\Nc1nc(-c2ccccc2)cs1)c1cccs1`, the Potency is 8.26 µM (active).

Turning to `O=S(=O)(Cc1cc(-c2ccccc2Cl)no1)c1ccccc1`, the Potency was 5.21 µM (active).

On to `Cc1cccc(NC(=O)/C(C#N)=C/c2ccco2)c1`, for which the Potency is 4.14 µM (active).

For the compound `Cn1/c(=N/N=C/c2ccccn2)sc2ccccc21`, the Potency is 2.07 µM (active).

Take `COc1ccccc1N1CCN(/N=C/c2cccc(Cl)c2)CC1`: the Potency is 6.56 µM (active).

For `NC1=NC(=O)/C(=C/c2cn(Cc3ccccc3)c3ccccc23)S1`, the Potency is 9.27 µM (active).

On to `Cc1ccccc1Nc1nc(N)nc(-c2oc3ccccc3c2C)n1`, for which the Potency was 4.65 µM (active).

Consider `Cc1ccc2scc(N3CCCCC3C)c(=O)c2c1` (stereo not given), for which the Potency is 14.7 µM (active).

With `O=C(COc1ccc(Cl)cc1Cl)NC(=O)N1CCCCC1`, the Potency is 6.56 µM (active).

As to `C/C(=C\C(=O)c1ccc(C)cc1)Nc1cccc(O)c1`, the Potency is 3.29 µM (active).

For the compound `C=CCn1c(=O)c(C(=O)Nc2ccccc2S(N)(=O)=O)c(O)c2ccccc21`, the Potency was 4.65 µM (active).

On to `O=C(NC1CCCC1)c1cc(-c2cccc(Cl)c2)on1`, for which the Potency was 4.65 µM (active).

Consider `O=C(Cc1ccccc1[N+](=O)[O-])NCc1ccc2c(c1)OCO2`, for which the Potency was 10.4 µM (active).

For the compound `N#Cc1ccccc1NC(=O)c1cccc(COc2ccc(Cl)cc2Cl)c1`, the Potency is 1.65 µM (active).

For `O=C(Nc1ccc(F)cc1)/C(Cl)=C/c1ccccc1`, the Potency is 1.31 µM (active).

On to `O=C(NCCCn1ccnc1)c1cc(-c2cccs2)on1`, for which the Potency was 14.7 µM (active).

As to `CN(c1ccccc1)c1nc2ccsc2c(=O)s1`, the Potency was 12.6 µM (active).

Consider `Nc1nc(N2CCN(C(=O)c3ccco3)CC2)nc2ccccc12`, for which the Potency is 14.7 µM (active).

For `CC(=O)N1N=C(c2ccc(C)cc2)CC1c1ccco1` (stereo not given), the Potency was 16.5 µM (active).

For the compound `Brc1ccccc1-c1nnc(SCc2nc3ccccc3s2)o1`, the Potency was 8.26 µM (active).

For `O=C(N/N=C/c1ccccc1F)NC1CCCCC1`, the Potency is 10.4 µM (active).

As for `CCN(CC)S(=O)(=O)c1cc(C(=O)Oc2cccc(-c3cnc4ccccc4n3)c2)ccc1Br`, the Potency was 1.85 µM (active).

`Cc1cc(C)n2ncc(C(=O)NCCc3ccccc3)c2n1`: the Potency is 18.5 µM (active).

On to `CC(C)CSc1nnc2c3ccccc3n(C)c2n1`, for which the Potency is 1.31 µM (active).

With `CC1C2CC(C/C2=N/NC(=O)c2cccs2)C1(C)C` (stereo not given), the Potency is 5.21 µM (active).

Turning to `O=C(O)c1ccc(N/N=C/C=C/c2ccccc2[N+](=O)[O-])cc1`, the Potency was 4.65 µM (active).

With `O=C(Nc1ccsc1C(=O)O)c1cccc(C(F)(F)F)c1`, the Potency was 7.36 µM (active).

Consider `Clc1ccc2c(c1)[C@H]1OCC[C@H]1[C@@H](c1ccco1)N2`, for which the Potency was 5.85 µM (active).

As to `CCOC(=O)c1csc(-c2sccc2Br)n1`, the Potency was 0.521 µM (active).

As to `CCn1ncc(/C=C/C(=O)c2ccccc2)c1C`, the Potency is 5.21 µM (active).

On to `CC(C)(C)SCCNC(=O)/C=C/c1ccccc1`, for which the Potency is 11.7 µM (active).

On to `CN(C)CCNC(=O)c1cc2c(s1)-c1ccccc1OC2`, for which the Potency was 13.1 µM (active).

As to `CCOc1ccc(N/C=C/C(=O)c2ccc(OC)c(OC)c2)cc1`, the Potency was 9.27 µM (active).

As to `CCSc1nc2c(cnn2-c2ccccc2)c(=O)n1N`, the Potency is 2.33 µM (active).

As for `Cc1ccc(-c2nc3ccccc3nc2NN)cc1`, the Potency was 1.17 µM (active).

On to `O=C1OC(c2ccccc2)=N/C1=C\N1CCCCC1`, for which the Potency is 8.26 µM (active).

As to `Nc1nc(CSC(=S)N2CCOCC2)nc(Nc2ccccc2)n1`, the Potency is 3.69 µM (active).

In the case of `CNC(=O)/C(C#N)=C/c1ccc(-c2ccc(OC)cc2[N+](=O)[O-])o1`, the Potency was 18.5 µM (active).

With `Nc1c(Br)cc2oc(-c3ccccc3)nc2c1Br`, the Potency was 2.07 µM (active).

With `CCOCCn1c(N2CCN(c3ccccc3)CC2)nc2c1c(=O)[nH]c(=O)n2C`, the Potency was 6.56 µM (active).

For `CCCOc1ccc(-c2csc(N)n2)cc1[N+](=O)[O-]`, the Potency was 5.21 µM (active).

Consider `COc1ccc(C(=O)N2CCc3ccccc32)cc1`, for which the Potency is 18.5 µM (active).

As to `O=C(Nc1ccc2ncccc2c1)c1ccccc1Br`, the Potency was 1.65 µM (active).

As for `COc1ccc(C(=O)Cc2ccc(F)cc2)c(OC)c1`, the Potency is 13.1 µM (active).

Take `Cc1ccc(COc2ccc(-c3nnco3)cc2)cc1`: the Potency is 4.14 µM (active).

As to `COc1cc(/C=C/c2nc3ccccc3s2)cc(OC)c1O`, the Potency is 13.1 µM (active).

On to `Clc1ccc2nc(CSCc3ccccc3)cn2c1`, for which the Potency was 2.93 µM (active).

With `CCN(CC)C(=O)c1cc(-c2ccccc2OC)on1`, the Potency is 13.1 µM (active).

As for `Cc1cc(C)n2cc(CSc3nc4ccccc4s3)nc2n1`, the Potency is 4.65 µM (active).

Take `O=C(O)c1ccc(N/N=C/C(Br)=C/c2ccccc2)cc1`: the Potency is 1.17 µM (active).

Turning to `Cc1cc(N(C)C)ccc1N=Nc1ccc2ncccc2c1`, the Potency was 1.65 µM (active).

Consider `ClC1(Cl)CC1CSc1nc2ccccc2[nH]1` (stereo not given), for which the Potency is 14.7 µM (active).

In the case of `Cc1nnc(OCc2nc3ccccc3n2C)c2ccccc12`, the Potency was 16.5 µM (active).

On to `O=C(CSc1ccccc1)N1CCc2ccccc21`, for which the Potency was 3.29 µM (active).

Take `O=C(CSc1nccn1-c1ccccc1)Nc1nc2ccccc2s1`: the Potency is 6.56 µM (active).

With `COC(=O)c1ccc(COc2ccc(C)cc2[N+](=O)[O-])o1`, the Potency is 13.1 µM (active).

In the case of `Cc1cc(C)n2c(Br)c(CSc3nc4ccccc4s3)nc2n1`, the Potency was 4.14 µM (active).

`COc1ccc2oc(C(=O)NC(C)(C)C)c(C)c2c1`: the Potency is 3.69 µM (active).

Regarding `Cc1ccc(-c2cc(C(=O)NC3CCCC3)no2)cc1`, the Potency was 1.31 µM (active).

For `O=C(CNC(=O)c1ccccc1F)c1ccc(Br)cc1`, the Potency is 1.47 µM (active).

With `S=C(NCCc1ccccc1)NCCc1ccccc1`, the Potency is 2.61 µM (active).

Take `CC1CCCC(C)N1C(=O)c1cc(-c2cccs2)on1` (stereo not given): the Potency was 16.5 µM (active).

Consider `COc1ccc2cnn(-c3ccc(C)cc3)c(=O)c2c1OC`, for which the Potency was 6.56 µM (active).

`CCOC(=O)c1ccc2c(c1)nc(-c1ccccn1)n2CC`: the Potency was 1.65 µM (active).

`CC(=O)c1c(C)[nH]c(C(=O)Nc2ccc(Cl)cc2F)c1C`: the Potency was 2.07 µM (active).

For the compound `CC(=O)N1c2ccccc2Oc2cc3ccccc3cc21`, the Potency is 9.27 µM (active).

In the case of `COc1cc(/C=N/O)ccc1OCc1ccccc1Cl`, the Potency is 2.93 µM (active).

As for `O=C(COc1ccccc1Cl)N1CCc2ccccc21`, the Potency was 2.07 µM (active).

With `O=C(NCCC1=CCCCC1)c1cnc2n(c1=O)CCS2`, the Potency is 6.56 µM (active).

Regarding `CCn1c(C)cc(/C=C2/SC(=S)NC2=O)c1C`, the Potency was 10.4 µM (active).

Take `O=C(O)c1ccc(N/N=C/c2cccc3cccnc23)cc1`: the Potency is 0.369 µM (active).

Take `O=C(N/N=C1/CC2C=CCC12)c1ccco1` (stereo not given): the Potency was 5.21 µM (active).

With `CCOc1ccc(/C=N/Nc2ccccn2)cc1OC`, the Potency was 5.21 µM (active).

Take `O=C(NC(=S)Nc1cnc2ccccc2c1)c1ccccc1`: the Potency is 0.585 µM (active).

Turning to `O=C(/C=C/c1ccc2c(c1)OCCCO2)c1ccccc1O`, the Potency is 2.07 µM (active).

`COc1ccc(CCn2nc(C)c([N+](=O)[O-])c2C)cc1`: the Potency is 4.14 µM (active).

Consider `Cc1ccccc1Nc1c(-c2ccc(N3CCOCC3)cc2)nc2cnccn12`, for which the Potency is 4.65 µM (active).

With `COc1ccc(C2=NN(S(C)(=O)=O)C(c3cccs3)C2)cc1OC` (stereo not given), the Potency was 7.36 µM (active).

For `S=C(N=Nc1ccccc1)NNc1ccccc1`, the Potency was 5.21 µM (active).

For the compound `CCc1ccccc1OCC(=O)Nc1ccc2c(c1)OCCO2`, the Potency was 5.21 µM (active).
